Assay [1] is described as follows: NCI Yeast Anticancer Drug Screen. Data for the rad50 strain (AID 155).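 Note: 0% = growth of vehicle-only cultures of the same strain.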 The settings on record: S. cerevisiae rad50 strain growth inhibition, stronger effect = higher value. The essentials:
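Relative growth inhibition (compound vs vehicle) was measured in yeast with a defined repair-gene alteration.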

The nature of assay [2]: NCI Yeast Anticancer Drug Screen. Data for the mec2-1 strain (AID 157). The settings on record: S. cerevisiae mec2-1 strain, stronger effect = higher value. The essentials:
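mec2-1 yeast strain, carrying an alteration in DNA damage repair or cell cycle control, was exposed to compounds; growth inhibition was measured relative to vehicle-treated controls.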

A short description of assay [3]: NCI Yeast Anticancer Drug Screen. Data for the sgs1 mgt1 strain (AID 161).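 Note: 0% = growth of cultures given vehicle only.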 The conditions noted are these: S. cerevisiae sgs1 mgt1 strain, stronger effect = higher value. The essentials:
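This yeast growth screen uses a strain with defined DNA-repair lesions; compound-treated growth is compared with vehicle-treated growth.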

A short description of assay [4]: NCI Yeast Anticancer Drug Screen. Data for the cln2 rad14 strain (AID 165).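 Note: 0% = growth equal to vehicle treated cultures.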 The settings on record: S. cerevisiae cln2 rad14 strain, stronger effect = higher value. The essentials: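 Yeast carrying cln2 and rad14 alterations (cell cycle control and DNA damage repair) were exposed to compounds. Growth inhibition was measured against vehicle-treated controls.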
Assay [5] in a line: NCI Yeast Anticancer Drug Screen. Data for the bub3 strain (AID 167). The settings on record: S. cerevisiae bub3 mutant strain, stronger effect = higher value. The essentials: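 Screening used yeast with an engineered genetic alteration affecting cell cycle control. Compound-exposed cultures were compared with vehicle cultures, and reduced growth was taken as inhibition.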
Assay [6] is described as follows: NCI Yeast Anticancer Drug Screen. Data for the mlh1 rad18 strain (AID 175). The conditions noted are these: S. cerevisiae mlh1 rad18 strain growth inhibition, stronger effect = higher value. The essentials:
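Growth inhibition of the yeast strain was measured after compound exposure and expressed relative to vehicle-treated controls. The strain carries defined defects in DNA damage repair.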

Where [7] appears, read: at 5.0 µM (retest, dose inferred, filed as 0.5).
The mark [8] stands for this setting: at 50.0 µM (retest, dose inferred, filed as 5.0).

Results on 9 compounds are retold here after PubChem BioAssay (NCI).

The panel holds about 79,000 compounds, 15% with a hit somewhere; the sample as a whole holds those more often. A number with no mark means an inactive call. Active and inactive are the calls of the source. Cut-off read from the data, not from the text of the source: active = growth inhibition above about 70%; inactive = the rest.

Regarding `O=C(O)c1cccc(S(=O)(=O)NN2C(=O)CSC2c2c(O)ccc3ccccc23)c1` (configuration not stated), the growth inhibition in assay [1] (setting [7]) is -11%; in assay [1] (setting [8]), 50%; in assay [1] (at 50.0 µM), 61.9%; in assay [2] (setting [7]), 0%; in assay [2] (setting [8]), 50%; in assay [2] (at 50.0 µM), 61%. For the same compound, the growth inhibition was 2% in assay [3] (setting [7]); 80% (active) in assay [3] (setting [8]); 91.7% (active) in assay [3] (at 50.0 µM); -4% in assay [4] (setting [7]); 57% in assay [4] (setting [8]); 36.9% in assay [4] (at 50.0 µM). For the same compound, the growth inhibition in assay [5] (setting [7]) is 6%; in assay [5] (setting [8]), 86% (active); in assay [5] (at 50.0 µM), 83.5% (active); in assay [6] (setting [7]), -15%; in assay [6] (setting [8]), 82% (active); in assay [6] (at 50.0 µM), 95.2% (active).

As to `CCC(Cl)COP(=O)(OC(c1ccc(Cl)c(Cl)c1)P(=O)(OCC(Cl)CC)OCC(Cl)CC)C(CC)CCl` (configuration not stated), the growth inhibition in assay [1] (setting [7]) is 6%; in assay [1] (setting [8]) it was 71% (active); in assay [1] (at 50.0 µM), 86.7% (active); in assay [2] (setting [7]), -81%; in assay [2] (setting [8]), 45%; in assay [2] (at 50.0 µM), 96.2% (active). In addition, the growth inhibition in assay [3] (setting [7]) was -3%; in assay [3] (setting [8]), 45%; in assay [3] (at 50.0 µM) it was 94.2% (active); in assay [4] (setting [7]), -4%; in assay [4] (setting [8]), 57%; in assay [4] (at 50.0 µM), 83.5% (active). Further, the growth inhibition in assay [5] (setting [7]) is -2%; in assay [5] (setting [8]), 57%; in assay [5] (at 50.0 µM), 79.5% (active); in assay [6] (setting [7]), 6%; in assay [6] (setting [8]), 80% (active); in assay [6] (at 50.0 µM) it was 94.2% (active).

For the compound `CC1(C)OC2C(COC(c3ccccc3)(c3ccccc3)c3ccccc3)OC(n3cnc4c(=O)[nH]cnc43)C2O1` (configuration not stated), the growth inhibition is 43% in assay [1] (setting [7]); 97% (active) in assay [1] (setting [8]); 69% in assay [1] (at 50.0 µM); 62% in assay [2] (setting [7]); 99% (active) in assay [2] (setting [8]); 62% in assay [2] (at 50.0 µM). Besides, the growth inhibition in assay [3] (setting [7]) was 24%; in assay [3] (setting [8]) it was 99% (active); in assay [3] (at 50.0 µM), 56.5%; in assay [4] (setting [7]), 19%; in assay [4] (setting [8]), 97% (active); in assay [4] (at 50.0 µM) it was 50.9%. The growth inhibition in assay [5] (setting [7]) was 30%; in assay [5] (setting [8]) it was 98% (active); in assay [5] (at 50.0 µM), 49.9%; in assay [6] (setting [7]), 84% (active); in assay [6] (setting [8]) it was 98% (active); in assay [6] (at 50.0 µM), 61.9%.

As for `N#CC(C(=O)C(=O)Nc1cccc(C(F)(F)F)c1)c1ccccc1` (configuration not stated), the growth inhibition is -23% in assay [1] (setting [7]); 90% (active) in assay [1] (setting [8]); -23.1% in assay [1] (at 50.0 µM); -12% in assay [2] (setting [7]); 76% (active) in assay [2] (setting [8]); 10.2% in assay [2] (at 50.0 µM). Besides, the growth inhibition was -19% in assay [3] (setting [7]); 75% (active) in assay [3] (setting [8]); 16.6% in assay [3] (at 50.0 µM); -9% in assay [4] (setting [7]); 90% (active) in assay [4] (setting [8]); -20.7% in assay [4] (at 50.0 µM). Further, the growth inhibition is -10% in assay [5] (setting [7]); 94% (active) in assay [5] (setting [8]); 6.55% in assay [5] (at 50.0 µM); 34% in assay [6] (setting [7]); 83% (active) in assay [6] (setting [8]); 12.7% in assay [6] (at 50.0 µM).

As for `CSc1ncnc2nn(C3OC(COC(=O)c4ccccc4)C(OC(=O)c4ccccc4)C3OC(=O)c3ccccc3)nc12` (configuration not stated), the growth inhibition in assay [1] (setting [7]) was -16%; in assay [1] (setting [8]), -1%; in assay [1] (at 50.0 µM), -14.8%; in assay [2] (setting [7]) it was -1%; in assay [2] (setting [8]), -6%; in assay [2] (at 50.0 µM) it was 17.9%. The growth inhibition in assay [3] (setting [7]) is -6%; in assay [3] (setting [8]), 1%; in assay [3] (at 50.0 µM), -13.6%; in assay [4] (setting [7]), -1%; in assay [4] (setting [8]) it was -9%; in assay [4] (at 50.0 µM), 40.3%. The growth inhibition in assay [5] (setting [7]) was -3%; in assay [5] (setting [8]), 3%; in assay [5] (at 50.0 µM), -11.2%; in assay [6] (setting [7]), -5%; in assay [6] (setting [8]), -3%; in assay [6] (at 50.0 µM), 15.2%.

`O=C(c1c(F)c(F)c(F)c(F)c1F)N1CCN(C(=O)c2c(F)c(F)c(F)c(F)c2F)C1=S`: the growth inhibition in assay [1] (setting [7]) was 0%; in assay [1] (setting [8]), 91% (active); in assay [1] (at 50.0 µM), 88.2% (active); in assay [2] (setting [7]), 15%; in assay [2] (setting [8]), 81% (active); in assay [2] (at 50.0 µM), 88.7% (active). The growth inhibition in assay [3] (setting [7]) was 8%; in assay [3] (setting [8]), 94% (active); in assay [3] (at 50.0 µM) it was 90.9% (active); in assay [4] (setting [7]) it was 8%; in assay [4] (setting [8]), 88% (active); in assay [4] (at 50.0 µM), 85.3% (active). Also, the growth inhibition in assay [5] (setting [7]) is -7%; in assay [5] (setting [8]) it was 86% (active); in assay [5] (at 50.0 µM), 85.3% (active); in assay [6] (setting [7]) it was 32%; in assay [6] (setting [8]) it was 92% (active); in assay [6] (at 50.0 µM), 91.2% (active).

For the compound `CCCCN(CCCC)CC(O)c1ccc(CCc2ccccc2)cc1` (configuration not stated), the growth inhibition was -6% in assay [1] (setting [7]); 91% (active) in assay [1] (setting [8]); 99.2% (active) in assay [1] (at 50.0 µM); 22% in assay [2] (setting [7]); 92% (active) in assay [2] (setting [8]); 98.7% (active) in assay [2] (at 50.0 µM). Moreover, the growth inhibition in assay [3] (setting [7]) was 13%; in assay [3] (setting [8]) it was 99% (active); in assay [3] (at 50.0 µM), 99.5% (active); in assay [4] (setting [7]) it was -7%; in assay [4] (setting [8]), 88% (active); in assay [4] (at 50.0 µM) it was 98.7% (active). For the same compound, the growth inhibition is -4% in assay [5] (setting [7]); 92% (active) in assay [5] (setting [8]); 76.2% (active) in assay [5] (at 50.0 µM); 28% in assay [6] (setting [7]); 97% (active) in assay [6] (setting [8]); 99.3% (active) in assay [6] (at 50.0 µM).

For the compound `CCOC(=O)c1c(Cl)nc2ccccc2c1N=[N+]=[N-]`, the growth inhibition in assay [1] (setting [7]) was -10%; in assay [1] (setting [8]) it was 77% (active); in assay [1] (at 50.0 µM), 79.3% (active); in assay [2] (setting [7]), 14%; in assay [2] (setting [8]) it was 95% (active); in assay [2] (at 50.0 µM), 82.5% (active). Further, the growth inhibition in assay [3] (setting [7]) was -13%; in assay [3] (setting [8]), 93% (active); in assay [3] (at 50.0 µM) it was 88.7% (active); in assay [4] (setting [7]), 20%; in assay [4] (setting [8]), 86% (active); in assay [4] (at 50.0 µM), 58%. Also, the growth inhibition in assay [5] (setting [7]) is -21%; in assay [5] (setting [8]), 81% (active); in assay [5] (at 50.0 µM), 86.8% (active); in assay [6] (setting [7]), 2%; in assay [6] (setting [8]), 95% (active); in assay [6] (at 50.0 µM) it was 89.5% (active).

In the case of `CCC1(C)C(C#N)(C#N)C1(C#N)C#N`, the growth inhibition in assay [1] (setting [7]) was -18%; in assay [1] (setting [8]) it was 95% (active); in assay [1] (at 50.0 µM), 81.7% (active); in assay [2] (setting [7]) it was -36%; in assay [2] (setting [8]), 95% (active); in assay [2] (at 50.0 µM), 92.6% (active). Besides, the growth inhibition in assay [3] (setting [7]) is -36%; in assay [3] (setting [8]), 66%; in assay [3] (at 50.0 µM) it was 97.8% (active); in assay [4] (setting [7]), -42%; in assay [4] (setting [8]), 85% (active); in assay [4] (at 50.0 µM) it was 43.7%. Also, the growth inhibition in assay [5] (setting [7]) was -36%; in assay [5] (setting [8]), 95% (active); in assay [5] (at 50.0 µM), 95.4% (active); in assay [6] (setting [7]), -46%; in assay [6] (setting [8]), 95% (active); in assay [6] (at 50.0 µM), 98.2% (active).
